The whole screen tested about 320,000 compounds, of which about 7,600 (2.4%) were called active. Another 3% or so got no clear call; they are omitted. Calls follow the shape of the dose curve; as a rule, active = well fitted activation curve with a large enough effect; inconclusive = small, poorly fitted or top-dose-only effect; inactive = no such curve, though single readings can be large or run the other way. The full list was thinned out, with actives kept by preference.
Experiment: qHTS Assay for NPC1 Promoter Activators; also: nearly all actives have a fitted effect of over 60% in size;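 as to activation: reporter is driven by a mutant NPC1 promoter; % of control where 0% means no effect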
Conditions: Huh7 NPC1 promoter luciferase reporter, 24 h; series mostly up to 9.22 µM; activation: at the top concentration
In short: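 Stably transfected Huh7 (NPC1 promoter→luciferase), 1500 cells/well in Opti-MEM + 10% FBS, 2 h settle, then compound 24 h at 37 °C. Luminescence after 10 min with Amplite reagent.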
Potency is read from the fitted curve at half-maximal effect.

activation, inactive:
CSc1ncccc1C(=O)NC1CCCCCC1 -4.31%
CCC(C)N(C(=O)CSc1ncnc2c1cnn2-c1ccccc1)C1CCS(=O)(=O)C1 (stereo unspecified) -1.19%
CCN(CC(=O)Nc1ccccc1C(=O)NC1CC1)Cc1cccs1 -1.35%
CCc1cc(C(N)=O)c(NC(=O)c2ccc(OC)cc2)s1 23.6%
Cc1cc(C(=O)COc2ccc(Br)cc2F)c(C)n1C1CC1 15.3%
CC(C)(C)OC(=O)NCCCCCNC(=O)c1[nH]cnc1C(=O)Nc1nccs1 9.24%
CCOC(=O)c1cc(C(C)C)sc1NC(=O)COC(=O)c1nccnc1N -9.06%
O=C(c1ccccc1)N1CCN(C(=O)N2CCCCC2)CC1 -4.14%
O=C(CN1C(=O)NC2(CCCCC2)C1=O)N1CCN(C(=O)c2cccs2)CC1 -1.5%
c1ccc(-c2cc(-c3ccccc3)[nH]n2)cc1 26.3%
O=C(/C=C/NCc1ccc(F)cc1)c1ccccc1 -4.79%
O=C(Nc1ccccc1N1CCN(c2ccccc2)CC1)c1cccc(F)c1 -1.86%
COCCN(C(=O)CC1CCCCC1)c1c(N)n(CC(C)C)c(=O)[nH]c1=O 2.93%
CC1CC2C3CCC4=CC(=O)C=C[C@]4(C)[C@@]3(F)[C@@H](O)C[C@]2(C)[C@@]1(O)C(=O)CO (stereo partly specified) 4.26% [at 46.1 µM]
Cc1ccc(-c2noc(CC(c3ccccc3)c3ccccc3)n2)cc1 -0.556%
CC(=O)Nc1ccc(S(=O)(=O)N2CCn3cccc3C2C)cc1 (stereo unspecified) 13.9%
CCOCc1c(C(=O)N2CCN(Cc3ccc(Br)s3)CC2)oc2ccccc12 -2.8%
COc1ccc(CC(=O)c2ccc(O)cc2O)cc1OC 10.8%
O=C(NCCc1ccc(C(F)(F)F)cc1)c1ccc2c(c1)OCO2 -0.0657%
Brc1ccccc1C1Nc2cccc3cccc(c23)N1 -5.12%
Cc1ccc(S(=O)(=O)N(C)CC(=O)NCC(c2ccc(F)cc2)N2CCOCC2)cc1 (stereo unspecified) -9.26%
NC(=O)NC(CC(=O)NNC(=O)c1ccccn1)c1ccc(Cl)cc1 (stereo unspecified) -0.18%
COc1ccc(N2C(=O)CCC(C(=O)Nc3ccccn3)C2c2ccc(OC)c(OC)c2)cc1 (stereo unspecified) 0.515%
O=C(CNC(=O)c1ccc2ccccc2c1)Nc1ncccc1O 1.27%
COc1ccc(N(CCC(=O)NCCc2ccccc2)S(=O)(=O)c2ccc(C)cc2C)cc1 22.4%
CC1(C)NC(=O)N(CC(=O)N2CCN(S(=O)(=O)c3ccccc3F)CC2)C1=O -4.7%
CCc1nnc(NC(=O)c2cc(S(=O)(=O)N3CCCCC3)ccc2C)s1 -2.65%
COc1ccc(-c2[nH]nc(-c3ccccc3)c2-c2nc3ccccc3[nH]2)cc1 -2.46%
CC(Sc1nnc(C2CC2)n1C1CC1)C(=O)Nc1ccc(C(N)=O)cc1 (stereo unspecified) -0.479%
CN(C)/C=C(\C#N)C(=O)c1cccnc1Oc1ccc(F)cc1F -8.2%
CC(=O)Nc1ccc(S(=O)(=O)NC(C)C(=O)OCCOc2ccc(F)cc2)cc1 (stereo unspecified) 0.67%
CCC(C)N(C)C1CCN(C(=S)Nc2ccc(OC)cc2)CC1 (stereo unspecified) 3.73%
CC1CCCCC12NC(=O)N(CC(=O)OCC(=O)NCc1ccc(F)cc1)C2=O (stereo unspecified) -3.63%
O=C(NCC(=O)N1CCCCCCC1)c1ccccc1Cl 0.782%
CCOc1ccc(S(=O)(=O)N2CCCCC2)cc1NC(=O)CN1CCCC1c1cccs1 (stereo unspecified) -18.7%
Cc1cnc(NC(=O)C2CCCC2)s1 11.4%
N#Cc1ccc(OCC(=O)NC(=O)NC2CCS(=O)(=O)C2)cc1 (stereo unspecified) -3.15%
COC(=O)c1ccc(NCC(=O)N2CCCCCC2)cc1 27.8%
CN(Cc1ccccc1)C(=O)c1ccc(COc2ccccc2)cc1 -4.73%
CC(C)C(=O)Nc1c(O)c2ccccc2[nH]c1=O 0.926%
CC(C)CN(C(=O)CSc1ncnc2sccc12)C1CCS(=O)(=O)C1 (stereo unspecified) -2.91%
CCN(CC)C(=O)N(CC)Cc1ccccc1 -5.42%
C=C(C)C(=O)Nc1cccc(C2=NOC3(C2)C[C@H](C(N)=O)N(C(=O)C(c2ccccc2)c2ccccc2)C3)c1 (stereo partly specified) -5.61%
Cc1ccc(NC(=O)c2cccc(S(=O)(=O)N3CCCc4ccccc43)c2)nc1 -4.1%
COc1cc(OC)cc(C(=O)OCC(=O)Nc2ccc(F)cc2F)c1 -1.57%
O=C(OCc1ccc([N+](=O)[O-])cc1)c1ccccn1 1.88%
O=C(O)c1cc(S(=O)(=O)Nc2ccc3cn[nH]c3c2)ccc1Br 1.48%
Cc1nc(COc2cccc(Cl)c2)sc1C(=O)/C=C/N(C)C 18.5%
O=C(CSc1ccccc1)Nc1cccc(S(=O)(=O)N2CCOCC2)c1 -2.07%
Cc1ccc(C(=O)Cn2cc([N+](=O)[O-])nc2C)cc1 0.0934%
Cc1ccc(S(=O)(=O)N2CCOCC2)cc1NC(=O)COC(=O)c1cnccn1 -3.31%
CC(C)(C)C(=O)OCc1nc(-c2ccc(O)c(O)c2)cs1 -3.2%
C=C1CCC(N(O)c2cc(C)on2)C(=C)CCC2C1CC2(C)C (stereo unspecified) -0.705%
CCOC(=O)c1c(C)[nH]c(C(=O)OCC(=O)c2ccc(OC)cc2OC)c1C -10.1%
CCCC(NC(=O)c1ccco1)c1nc2ccccc2[nH]1 (stereo unspecified) -1.32%
COc1ccc(C2=NOC(COC(=O)c3ccc4ccccc4n3)C2)cc1 (stereo unspecified) 1.95%
Brc1ccc(CN2CC[C@H]3C=CCc4cccc(c43)C2)cc1 -2.1%

Potency, active:
O=C(CSCc1ccccc1)N1CCc2ccccc21 2240 nM
Cc1csc2nc(COC(=O)c3cccc(N(C)C)c3)cc(=O)n12 1410 nM
Cc1cc(NC(=O)CSc2nc3c(cc2C#N)CCCCC3)no1 1410 nM
Nc1ccc(N=Nc2ccccc2Cl)c(N)n1 3160 nM
O=C(Nc1ccc2c(c1)OCO2)C1CC(c2c(F)cccc2Cl)=NO1 (stereo unspecified) 3980 nM
O=C(Nc1ccc(Cl)cc1)c1ccsn1 3160 nM
Cc1ccc(C(=O)Nc2ccc(C)c(S(=O)(=O)N(C)C)c2)s1 2820 nM
COc1ccc(/C=N/Nc2nc3ccccc3c(=O)[nH]2)cc1 3160 nM
CC(=O)Nc1ccc(/C=C/C(=O)c2ccccc2)cc1 2510 nM
O=C(CSc1nnnn1C1CCCC1)N1CCCCC1 3550 nM
C(=N\Nc1ccc2ccccc2n1)/c1ccc2c(c1)OCO2 316 nM
Cn1c(-c2ccc(F)cc2)cc2onc(-c3ccccc3Cl)c2c1=O 1580 nM
COc1ccc2nc(SCc3ccccc3)nc(C)c2c1 3160 nM
Cc1ccc(NC(=O)NC(=O)c2ccccc2)cc1F 562 nM
